Compound activity: PubChem, National Center for Advancing Translational Sciences (NCATS)
POLB inh – blocks human DNA polymerase beta activity; P06746; 340,000 tested, 1.3% active; Potency, µM (titrated, usually from 114 µM), for inactives: at the top dose activity change, negative = inhibition, most hits filed as inhibitors; Pol beta primer extension/strand displacement, fluorescence kinetic; note: potency is the fitted concentration of half-maximal effect; % is set by controls: 0 for no effect and ±100 for the full control effect
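Pol beta (10 nM) and compounds were preincubated 15 min at room temperature, then 50 nM substrate (final) started primer extension/strand displacement. Reads were taken at 0 and 10 min; concentration-response data were fitted to a four-parameter Hill equation.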
PI5P4K alpha inh – blocks human PI5P4K alpha kinase activity. 330,000 tested, 1.2% active. PI5P4Kalpha enzyme, ADP-Glo luminescence, 60 min; active compounds read low. AID 652105. P48426. max response, %; active = max response of -50% or lower; inconclusive = between -30% and -50%; inactive = -30% or higher; note: value at the top dose of about 77 µM; % is set by controls: 0 for no effect and ±100 for the full control effect
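Reactions run in 0.038 M HEPES pH 7.4, 0.28 mM EGTA, 0.1% CHAPS and 5% DMSO, with PI5P4Kalpha, substrate, compound and 5 microM ATP final, one hour at room temperature. Readout is ADP-Glo luminescence.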
POLI inh – blocks human DNA polymerase iota activity; Q9UNA4; Pol iota fluorescent replication assay, 10 min; Potency, µM (titrated, usually from 115 µM), inactives show top-dose activity, negative = inhibition, hits mostly inhibitors; 390,000 tested, 1% active; AID 588590; note: potency is the fitted concentration of half-maximal effect
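Pol iota at 10 nM preincubated 15 min with compounds at room temperature; reaction started with fluorescent substrate, 50 nM final. Fluorescence read kinetically at 0 and 10 min; buffer-only wells as negative control.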
12-LOX inh – ALOX12 (human) lipoxygenase inhibition | purified 12hLO, xylenol orange hydroperoxide absorbance | Potency, µM (doses to about 108 µM), for inactives: at the highest dose activity change, negative = inhibition, actives largely listed as inhibitors | 580,000 tested, 1.1% active | AID 1671190; note: potency is the fitted concentration of half-maximal effect; % is set by controls: 0 for no effect and ±100 for the full control effect
Target sequence (P18054 whole entry, looked up): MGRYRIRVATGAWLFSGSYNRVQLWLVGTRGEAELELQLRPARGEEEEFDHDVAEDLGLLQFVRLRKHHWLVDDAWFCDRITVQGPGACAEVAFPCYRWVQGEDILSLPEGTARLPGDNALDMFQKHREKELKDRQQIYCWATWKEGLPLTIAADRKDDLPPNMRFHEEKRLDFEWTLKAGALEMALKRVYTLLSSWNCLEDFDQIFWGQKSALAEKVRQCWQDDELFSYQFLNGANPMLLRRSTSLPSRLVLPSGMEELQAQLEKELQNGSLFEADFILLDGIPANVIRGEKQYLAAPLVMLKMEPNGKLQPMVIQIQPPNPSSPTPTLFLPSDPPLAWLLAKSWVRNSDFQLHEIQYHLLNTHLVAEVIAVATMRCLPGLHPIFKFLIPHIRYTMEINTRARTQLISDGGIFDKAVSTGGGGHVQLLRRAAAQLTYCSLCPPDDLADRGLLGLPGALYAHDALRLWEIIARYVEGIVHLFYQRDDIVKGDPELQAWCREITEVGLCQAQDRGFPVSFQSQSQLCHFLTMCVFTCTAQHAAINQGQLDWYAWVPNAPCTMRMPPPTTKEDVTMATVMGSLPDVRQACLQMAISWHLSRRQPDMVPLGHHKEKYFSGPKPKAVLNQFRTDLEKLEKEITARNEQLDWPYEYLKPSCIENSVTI
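Hydroperoxide product was detected by ferrous iron/xylenol orange as the 573 to 405 nm absorbance ratio. Arachidonic acid at 40 uM (final) was turned over for 30 min at room temperature by 150 nM human 12hLO, pH 7.0 Hepes buffer, after 15 min compound preincubation.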
Pol kappa inh – inhibitors of human DNA polymerase kappa | purified Pol kappa, fluorescent DNA synthesis assay, 10 min | 400,000 tested, 0.53% active | AID 588579 | Potency, µM (doses to about 107 µM), inactives show at the highest dose activity, negative = inhibition, actives largely listed as inhibitors; note: potency is the fitted concentration of half-maximal effect; % is set by controls: 0 for no effect and ±100 for the full control effect
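Here, compound and 10 nM enzyme are combined for 15 min at room temperature; adding 50 nM substrate (final) starts DNA synthesis, tracked by fluorescence at 0 and 10 min against buffer-only wells.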
POLH inh – blocks human DNA polymerase eta activity; Q9Y253; 390,000 tested, 1.2% active; AID 588591; recombinant Pol eta, fluorescent DNA replication assay; Potency, µM (titrated, usually from 114 µM), for the others: top-dose activity change, negative = inhibition, actives largely listed as inhibitors; note: potency is the fitted concentration of half-maximal effect; % is set by controls: 0 for no effect and ±100 for the full control effect
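Pol eta at 10 nM preincubated with compounds 15 min at room temperature; reaction started with fluorescent substrate (50 nM final) and read kinetically at 0 and 10 min.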
Numbers without * were called inactive; ? = inconclusive; . = not tested or not shown; ! = not active in a repeat; [ ] = another dose, or the depositor's remark. An excerpt weighted towards active compounds, which were near 2.9% of everything screened. Unless noted, calls come from the whole dose curve; as a rule, active = well fitted inhibition curve with a large enough effect; inconclusive = small, poorly fitted or top-dose-only effect, or another doubt; inactive = no such curve, though single readings can be large or run the other way.

SMILES	POLB inh	PI5P4K alpha inh	POLI inh	12-LOX inh	Pol kappa inh	POLH inh
Oc1c(Br)cc(/C=N/NC(=S)NCc2ccco2)cc1Br	?	-74*	-12%	?	-16%	-13%
CC(=O)[C@@]1(O)[C@H](C)CC2C3CC=C4CC(OP(=O)(O)O)CC[C@]4(C)C3CC[C@@]21C (some centres undefined)	50µM*	-7	-4%	0%	-2%	-21%
CC(C)Cc1nc2oc3c(NCC(C)O)ncnc3c2c2c1CCC2 (centres undefined)	.	.	.	1%	.	.
O=C(CSc1ccc2c(c1)OCCO2)NCc1ccco1	40µM*	-10	?	-32%	?	?
CCS(=O)(=O)C1=NSC2=NC(=O)/C(=C\c3ccc(OC(=O)c4ccco4)cc3)C(=N)N21	-22%	-87*	?	?	3%	79µM*
O=C(Nc1ccc2oc(-c3ccccc3)nc2c1)c1cccnc1	-4%	6	-4%	4%	-2%	-13%
CCOC(=O)c1ccc(S(=O)(=O)NNC(=O)c2ccc3c(c2)nc(C)n3CC)cc1	18%	3	36%	-11%	1%	7%
COCCCn1c(C23CC4CC(CC(C4)C2)C3)n[nH]c1=S	4%	4	?	?	-12%	-6%
Cc1ccc(C)n1C1C(=O)N(Cc2ccc(C(C)C)cc2)c2c(F)cccc21 (centres undefined)	.	.	.	32µM*	.	.
O=C(O)CSC(=S)N1CCCC1	-6%	0	34%	-2%	-11%	-8%
CC(C)(C)c1csc(NC(=O)Cc2cccs2)n1	22µM*	?	72%	?	-16%	-28%
Cc1cccc2nc(CSCc3ccco3)cn12	40µM*	-11	?	0%	-28%	20µM*
CC(C#N)(NC(=O)CSc1ccc(F)cc1)C1CC1 (centres undefined)	.	.	.	15%	.	.
O=C(COc1ccccc1)NC(=S)Nc1cccc(NC(=O)c2ccccc2Cl)c1	2%[57.1 µM]	1	1%	?	0%	-16%
Cc1ccc(C(=O)COC(=O)C2CC(=O)N(c3nc(-c4ccc(C)cc4)cs3)C2)cc1 (centres undefined)	.	.	.	4%	.	.
O=C(Cc1cccc2ccccc12)Nc1ccccc1C(=O)O	9%	-8	-6%	0%	-1%	0%
Cn1c(CCNC(=O)C2CCCCC2)nc2cc(NC(=O)c3cccs3)ccc21	40µM*	-4	89%	1%	1%	3%
Cc1ccc(CNc2nc(N)c([N+](=O)[O-])c(NCCO)n2)cc1	-1%	?	-27%	5%	19%	-13%
O=C(O)Cn1cc(/C=N/NC(=O)c2cc3cc(Br)ccc3o2)c2ccccc21	?	-75*	71µM*	-5%	-25%	-22%
Cc1ccc(/C=C2\CC(C)CC3=C2NC(=S)NC3c2ccc(C)cc2)cc1 (centres undefined)	-1%	-9	43%	?	-11%	-21%
O=c1c([N+](=O)[O-])c(O)c2cccc3c2n1CCC3	35µM*	-27	-86%	-8%	?	50µM*
Cc1ccccc1CN1CCN(c2nc3c(c(=O)[nH]c(=O)n3C)n2CCC(C)C)CC1	.	.	.	-5%	.	.
O/N=C/c1cn(-c2ccccc2)nc1-c1ccncc1	.	.	.	4%	.	.
O=C(CSc1nc(=O)n2cc(Cl)ccc2n1)NCCc1ccccc1	.	?	?	?	-36%	25µM*
Cn1c(=O)c2c(nc(SCC(=O)NCc3ccc(F)cc3)n2Cc2ccccc2F)n(C)c1=O	.	.	.	-1%	.	.
SMILES	POLB inh	PI5P4K alpha inh	POLI inh	12-LOX inh	Pol kappa inh	POLH inh
O=C(O)c1cc2ccc(Br)cc2[nH]1	.	.	.	18µM*	.	.
COc1ccc(S(=O)(=O)/N=C2/NC(=O)/C(=C/c3ccco3)S2)cc1	32µM*	-15	?	18µM*	-10%	18µM*
CCSC(SCC)C(O)C(O)C(O)C(C)O (centres undefined)	.	.	.	34%	.	.
Cc1cccc(C(=O)OCc2cc(=O)n3nc(-c4cccs4)sc3n2)c1	20µM*	.	89µM*	-11%	?	?
O=C(/C=C/c1ccc(-c2ccccc2)cc1)NCc1cccnc1	50µM*	0	?	20%	-2%	-35%
O=C(CN1C(=O)c2ccccc2S1(=O)=O)NCCSCc1c(F)cccc1Cl	1%	-10	15%	8.9µM*	0%	-7%
CC(=O)Nc1ccc(S(=O)(=O)Nc2cc([N+](=O)[O-])ccc2C)cc1	11%	-26	42%	-10%	-3%	-1%
O=C(/C=C/c1ccc2ccccc2c1)c1ccccc1F	.	.	.	5%	.	.
O=C(CSc1ncnc2nc[nH]c12)NCCc1c[nH]c2ccc(Cl)cc12	.	.	.	8%	.	.
Cc1cc(OCC(=O)Nc2cc(-c3nc4ncccc4o3)ccc2C)ccc1Cl	-4%	.	-13%	-12%	-14%	79µM*
C/C(CC(=O)Nc1ccc(Cl)c(C(F)(F)F)c1)=N\NC(=O)c1cc2ccccc2cc1O	-14%	?	89µM*	?	?	-8%
COC1=C(Nc2ccccc2)C(=O)c2ccccc2C1=O	?	0	18µM*	-36%	-10%	-23%
Clc1cc2[nH]c3c(c2cc1Cl)CCCC3	.	.	.	-27%	.	.
COc1ccccc1Nc1nn2c(=O)c3ccc(C(=O)NCCCOC(C)C)cc3nc2s1	45µM*	.	?	-10%	-15%	?
COc1ccccc1NC(=S)N/N=C1\CC(C)(C)Oc2ccc(O)cc21	-1%	0	10%	?	-9%	-18%
CC1CCC/C(=N/NC(=S)Nc2ccccc2)C1 (centres undefined)	.	.	.	28µM*	.	.
CCOc1ccc(CCNC(=O)CCCn2nc(C)c3sc4ccccc4c3c2=O)cc1	-26%	.	17%	-22%	-17%	-5%
CC[C@]12c3[nH]c4cc(-c5ccco5)ccc4c3CCN1C(=O)[C@@H](CC(=O)NCc1ccco1)C[C@@H]2C(=O)N1CCN(C(=O)c2ccco2)CC1	.	-3	50µM*	?	-12%	-9%
O=C(CN1C(=O)CCC1=O)Nc1ccc(Br)cc1	-3%	.	11%	45µM*	-9%	-13%
CC1=C(C(=O)Nc2ccccc2)C(c2ccccc2F)n2ncc(C(=O)Nc3ccccc3)c2N1 (centres undefined)	.	.	.	-22%	.	.
COc1ccc(-c2cc(C(=O)NC3CCNCC3)c3c(C)nn(-c4ccccc4)c3n2)cc1	.	.	.	25µM*	.	.
CNS(=O)(=O)c1ccc2c3c(cccc13)C(=O)N2	68%	4	-3%	-6%	-11%	4%
O=C(/C=C/c1ccco1)NC(=S)Nc1cccc([N+](=O)[O-])c1	40µM*	?	?	40µM*	?	50µM*
Cc1ccc(/C=C/C(=O)N2CCN(S(=O)(=O)c3ccc(C)c(C)c3)CC2)o1	-3%	-74*	?	18µM*	-5%	-18%
